In PubChem BioAssay (NCI):
Compounds without any hit were thinned out: in the full panel of roughly 83,000, 20% have a hit.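 48-hour exposure, single concentration, 96-well plates; percent growth endpoint where 0 means no net growth. Active: below 10.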 Calls of active or inactive are those of the source.

Tests used:
Test in all cases: NCI-60 one-dose screen, 48 h (100 = growth as untreated, 0 = no growth, -100 = all killed)
Settings in all cases: 10 µM unless noted
HCT-15 colon = test system: HCT-15 colon
HT29 colon = test system: HT29 colon
SNB-75 CNS = test system: SNB-75 CNS
SNB-19 CNS = test system: SNB-19 CNS
U251 CNS = test system: U251 CNS
PC-3 prostate = test system: PC-3 prostate
SK-MEL-5 melanoma = test system: SK-MEL-5 melanoma
UACC-62 melanoma = test system: UACC-62 melanoma
LOX IMVI melanoma = test system: LOX IMVI melanoma
SK-MEL-28 melanoma = test system: SK-MEL-28 melanoma
SK-MEL-2 melanoma = test system: SK-MEL-2 melanoma
SN12C renal = test system: SN12C renal
UO-31 renal = test system: UO-31 renal
TK-10 renal = test system: TK-10 renal
CAKI-1 renal = test system: CAKI-1 renal
A498 renal = test system: A498 renal
CCRF-CEM leukemia = test system: CCRF-CEM leukemia
MOLT-4 leukemia = test system: MOLT-4 leukemia
EKVX NSCLC = test system: EKVX NSCLC
ACHN renal = test system: ACHN renal

Measured: growth

CC(=O)N1N=C(c2ccc(Nc3nc(Nc4ccc(F)cc4)nc(Nc4ccc(F)cc4)n3)cc2)CC1c1ccc(N(C)C)cc1 (centres undefined)
inactive: HCT-15 colon 46.9% | HT29 colon 50.7% | SNB-75 CNS 62.7% | SNB-19 CNS 66.2% | U251 CNS 49.8% | PC-3 prostate 32.8% | SK-MEL-5 melanoma 29.3% | UACC-62 melanoma 57% | LOX IMVI melanoma 52.5% | SK-MEL-28 melanoma 64.2% | SK-MEL-2 melanoma 40.3% | SN12C renal 100% | UO-31 renal 34% | TK-10 renal 72.9% | CAKI-1 renal 59.3% | A498 renal 63.5% | MOLT-4 leukemia 14.2%
active: CCRF-CEM leukemia -2.06%

O=c1cc(CNc2cc(F)cc(F)c2)c2ccc(I)cc2[nH]1
active: HT29 colon 8.99% | SNB-75 CNS -9.56% | A498 renal 3.87%
inactive: HCT-15 colon 32.1% | SNB-19 CNS 49.8% | U251 CNS 31.8% | PC-3 prostate 26.7% | SK-MEL-5 melanoma 18.5% | UACC-62 melanoma 36.7% | LOX IMVI melanoma 41% | SK-MEL-28 melanoma 64% | SK-MEL-2 melanoma 39.2% | EKVX NSCLC 44% | TK-10 renal 53.3% | ACHN renal 36.3% | CAKI-1 renal 26.6% | CCRF-CEM leukemia 14.8% | MOLT-4 leukemia 28.1%

O=C(/C=C/c1ccco1)Nc1ncc(Cc2cc(Cl)ccc2Cl)s1
inactive: HCT-15 colon 13.5% | SNB-75 CNS 16.6% | SNB-19 CNS 44.8% | U251 CNS 18.9% | PC-3 prostate 25.3% | SK-MEL-5 melanoma 15.2% | UACC-62 melanoma 26.9% | LOX IMVI melanoma 25.9% | SK-MEL-28 melanoma 57% | SK-MEL-2 melanoma 36.3% | SN12C renal 29.6% | UO-31 renal 36.6% | TK-10 renal 51.5% | ACHN renal 35.7% | CAKI-1 renal 36.5% | A498 renal 10.3% | CCRF-CEM leukemia 17.3% | MOLT-4 leukemia 14%
active: HT29 colon 9.68%

O=C(CN1C(=O)S/C(=C\C(Cl)=C\c2ccccc2)C1=O)NC1CCS(=O)(=O)C1 (centres undefined)
inactive: HCT-15 colon 15.7% | HT29 colon 53.5% | SNB-75 CNS 57.8% | SNB-19 CNS 86.8% | U251 CNS 81.6% | PC-3 prostate 80.9% | SK-MEL-5 melanoma 84.5% | UACC-62 melanoma 72.1% | LOX IMVI melanoma 14.2% | SK-MEL-28 melanoma 74.9% | SK-MEL-2 melanoma 85% | EKVX NSCLC 82.4% | UO-31 renal 65.6% | TK-10 renal 64% | ACHN renal 46.8% | CAKI-1 renal 78.1% | A498 renal 99.7% | MOLT-4 leukemia 40.7%

COc1cc(OC)c2c(=O)c3c(CC=C(C)C)cc(OC)c(O)c3oc2c1
inactive: HCT-15 colon 59.8% | HT29 colon 95.4% | SNB-75 CNS 60% | SNB-19 CNS 92.7% | U251 CNS 85.1% | PC-3 prostate 99.2% | SK-MEL-5 melanoma 76.4% | UACC-62 melanoma 75.2% | LOX IMVI melanoma 82% | SK-MEL-28 melanoma 88.4% | SK-MEL-2 melanoma 91.4% | SN12C renal 96% | UO-31 renal 72% | TK-10 renal 82.9% | ACHN renal 79.7% | CAKI-1 renal 75.3% | A498 renal 67.7% | CCRF-CEM leukemia 76.9% | MOLT-4 leukemia 66.4%

COc1ccccc1/C=C/C(=O)Nc1ccc(F)cc1
inactive: HCT-15 colon 98.4% | HT29 colon 89.1% | SNB-75 CNS 77.9% | SNB-19 CNS 99.8% | U251 CNS 108% | PC-3 prostate 95.7% | SK-MEL-5 melanoma 95.1% | LOX IMVI melanoma 100% | SK-MEL-28 melanoma 108% | SK-MEL-2 melanoma 99.1% | EKVX NSCLC 73.2% | SN12C renal 111% | UO-31 renal 87.6% | TK-10 renal 128% | ACHN renal 101% | CAKI-1 renal 90.7% | A498 renal 102% | CCRF-CEM leukemia 97.6% | MOLT-4 leukemia 88.1%

O=C1OCC2=C1C(c1ccccc1)c1cc3c(cc1N2CCO)OCCO3 (centres undefined)
inactive: SNB-19 CNS 12.8% | PC-3 prostate 17.3% | LOX IMVI melanoma 34.6% | SK-MEL-28 melanoma 32.6% | SK-MEL-2 melanoma 57.3% | EKVX NSCLC 48.4% | SN12C renal 35.1% | UO-31 renal 68.4% | TK-10 renal 63.5% | CAKI-1 renal 51% | CCRF-CEM leukemia 10.5% | MOLT-4 leukemia 21.4%
active: HCT-15 colon 7.18% | HT29 colon -35.9% | SNB-75 CNS -11.2% | U251 CNS 7.86% | SK-MEL-5 melanoma 4.37% | A498 renal -21.2%

Cc1cc(NCCCNc2ccnc3cc(Cl)ccc23)nc(Nc2ccc(C(=O)N3CCCCC3)cc2)n1
inactive: SNB-75 CNS 26.7% | SNB-19 CNS 25.6% | PC-3 prostate 50.5% | SK-MEL-2 melanoma 75.7% | EKVX NSCLC 48.4% | SN12C renal 36.6% | UO-31 renal 57.6% | CAKI-1 renal 76.2% | A498 renal 66.9% | CCRF-CEM leukemia 14.4% | MOLT-4 leukemia 20.7%
active: HCT-15 colon 0.549% | HT29 colon -5.41% | U251 CNS -8.28% | SK-MEL-5 melanoma -98.5% | LOX IMVI melanoma -77.1% | SK-MEL-28 melanoma -71.2% | TK-10 renal 5.49%

CC(C)c1ccc2c(c1)CC[C@H]1[C@](C)(C(=O)OCC#CCN3CCCC3)CCC[C@]21C
active: CCRF-CEM leukemia 6.39%
inactive: HCT-15 colon 42.7% | HT29 colon 36.8% | SNB-75 CNS 88.6% | SNB-19 CNS 86.8% | U251 CNS 69.2% | PC-3 prostate 61.9% | SK-MEL-5 melanoma 64.7% | LOX IMVI melanoma 91.1% | SK-MEL-28 melanoma 76% | SK-MEL-2 melanoma 103% | EKVX NSCLC 74.8% | SN12C renal 71.5% | UO-31 renal 60.7% | TK-10 renal 98.6% | ACHN renal 86.2% | CAKI-1 renal 94.5% | A498 renal 105% | MOLT-4 leukemia 72.7%

COc1ccc(C/C(C)=C(\c2ccc(Cl)cc2)c2ccc(OCCCN(C)C)cc2)cc1
inactive: HCT-15 colon 27.3% | HT29 colon 13.6% | SNB-75 CNS 72.4% | SNB-19 CNS 86.7% | U251 CNS 46.4% | PC-3 prostate 68.7% | SK-MEL-5 melanoma 78.3% | LOX IMVI melanoma 73.1% | SK-MEL-28 melanoma 80.8% | SK-MEL-2 melanoma 111% | EKVX NSCLC 94.1% | SN12C renal 78.8% | UO-31 renal 62.4% | TK-10 renal 86.7% | CAKI-1 renal 87.3% | A498 renal 114% | CCRF-CEM leukemia 56.9% | MOLT-4 leukemia 40.9%

COc1ccc(-c2cc(-c3cccnc3)nc3sc4c(N)c(C(C)=O)c(-c5ccccc5)nc4c23)cc1OC
inactive: HCT-15 colon 73.6% | HT29 colon 52.5% | SNB-75 CNS 63.5% | SNB-19 CNS 86% | U251 CNS 55.6% | PC-3 prostate 54.9% | SK-MEL-5 melanoma 39.4% | LOX IMVI melanoma 75.5% | SK-MEL-28 melanoma 70% | SK-MEL-2 melanoma 89.1% | SN12C renal 80.3% | UO-31 renal 51.8% | TK-10 renal 77.6% | ACHN renal 81.1% | CAKI-1 renal 61.8% | A498 renal 71.7% | CCRF-CEM leukemia 70.5% | MOLT-4 leukemia 72.5%

O=C(/C=C/c1cccc(Oc2ccccc2)c1)c1ccc(Nc2nc(Nc3ccc(F)cc3)nc(Nc3ccc(Cl)cc3)n2)cc1
inactive: HCT-15 colon 109% | HT29 colon 101% | SNB-75 CNS 92.5% | SNB-19 CNS 108% | U251 CNS 101% | PC-3 prostate 94% | SK-MEL-5 melanoma 96.4% | LOX IMVI melanoma 108% | SK-MEL-28 melanoma 112% | SK-MEL-2 melanoma 69.1% | EKVX NSCLC 106% | SN12C renal 123% | UO-31 renal 91.8% | TK-10 renal 130% | ACHN renal 98.6% | CAKI-1 renal 104% | A498 renal 113% | CCRF-CEM leukemia 116%
active: MOLT-4 leukemia -35.6%

Cc1ccc(Cc2cnc(NC(=O)/C=C/c3ccc(C)o3)s2)cc1
inactive: HCT-15 colon 19.9% | HT29 colon 11.4% | SNB-75 CNS 26.7% | SNB-19 CNS 56.4% | U251 CNS 41.9% | PC-3 prostate 33.3% | SK-MEL-5 melanoma 23.8% | UACC-62 melanoma 31.9% | LOX IMVI melanoma 49.5% | SK-MEL-28 melanoma 65.5% | SK-MEL-2 melanoma 53.8% | SN12C renal 51.7% | UO-31 renal 48.5% | TK-10 renal 68% | CAKI-1 renal 36% | A498 renal 25.1% | CCRF-CEM leukemia 27.8% | MOLT-4 leukemia 37.6%

C=C1C(=O)O[C@@H]2C3C(=C(C)CC[C@@H]12)CC1O[C@]13C (some centres undefined)
inactive: HCT-15 colon 50.4% [6.75 µM] | HT29 colon 85.5% [6.75 µM] | SNB-75 CNS 86.1% [6.75 µM] | SNB-19 CNS 92.8% [6.75 µM] | U251 CNS 90.3% [6.75 µM] | PC-3 prostate 85.2% [6.75 µM] | SK-MEL-5 melanoma 55.6% [6.75 µM] | LOX IMVI melanoma 51.8% [6.75 µM] | SK-MEL-28 melanoma 90.4% [6.75 µM] | SK-MEL-2 melanoma 90.4% [6.75 µM] | SN12C renal 86.6% [6.75 µM] | UO-31 renal 54.5% [6.75 µM] | TK-10 renal 40.5% [6.75 µM] | ACHN renal 73.2% [6.75 µM] | CAKI-1 renal 90.1% [6.75 µM] | A498 renal 103% [6.75 µM] | MOLT-4 leukemia 84% [6.75 µM]

Nc1ccc(-c2ccncc2)cc1NC(=O)N1CCCC1
inactive: HCT-15 colon 100% | HT29 colon 72.9% | SNB-75 CNS 85% | SNB-19 CNS 106% | U251 CNS 89.8% | PC-3 prostate 91.2% | SK-MEL-5 melanoma 99.3% | LOX IMVI melanoma 112% | SK-MEL-28 melanoma 96.1% | SK-MEL-2 melanoma 87.9% | EKVX NSCLC 104% | SN12C renal 100% | TK-10 renal 85.2% | ACHN renal 108% | CAKI-1 renal 95% | A498 renal 76.8% | CCRF-CEM leukemia 88.1% | MOLT-4 leukemia 87%
